aSyn yeast inh: inhibitors of alpha-synuclein toxicity in yeast. Yeast expressing alpha-synuclein, growth rescue, BacTiter-Glo, 24 h. Potency, µM (series often up to 46.1 µM), for the others: at the highest dose growth rescue (activation), most hits filed as activators. AID 652106. actives 0.14% (n = 370,000); further: % of control where 0% means no effect; nearly all actives have a fitted effect of over 65% in size
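Rescue of yeast growth: cells expressing toxic alpha-synuclein, induced in galactose at OD600 0.02, incubated with compound 24 h at 30 C. ATP luminescence quantified growth; inhibitors of toxicity appear as activators.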
A-T KAP1 phos: candidate therapy for ataxia-telangiectasia. F2112 A-T fibroblasts, KAP-1 phosphorylation AlphaLISA; neocarzinostatin DNA damage 30 min before lysis. Potency, µM (top dose mostly 57.5 µM), for inactives: at the highest dose activation, hits mostly activators. actives 0.19% (n = 320,000). AID 485349; further: % of control where 0% means no effect; nearly all actives have a fitted effect of over 45% in size
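hTERT-immortalized A-T patient fibroblasts (F2112), 500 cells/well in OPTI-MEM, 1% FBS, got compounds for 60 min, then NCS for 30 min at 37C. Lysates were then assayed for phospho-KAP-1 by AlphaLISA (anti-pKAP1 donor, anti-KAP1 acceptor beads), 6 hr at 25C.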
Glioma ERSR ind: induces the endoplasmic reticulum stress response in human glioma cells | U87-MG GRP78 promoter luciferase reporter, 16 h | Potency, µM, without a hit: at the highest dose activation, actives largely listed as activators | actives 0.02% (n = 420,000); further: series mostly up to about 76 µM; % of control where 0% means no effect; nearly all actives have a fitted effect of over 35% in size
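Stably transfected U87-MG human glioma cells carrying a GRP78-based luminescent sensor were seeded at 1000 cells/well, pin-dosed with compounds and incubated 16 h. Luciferase reagent was then added, and end-point luminescence was read after 10 min at room temperature.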
TDP43 rescue: TDP-43 toxicity inhibition in yeast; Potency, µM (doses to about 46.1 µM), without a hit: at the top dose growth rescue (activation), actives largely listed as activators; actives 1.8% (n = 410,000); TDP-43 expressing yeast growth rescue, BacTiter-Glo, 24 h; AID 652104; further: % of control where 0% means no effect; nearly all actives have a fitted effect of over 50% in size
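Growth rescue of TDP-43-toxic yeast measured as ATP luminescence (BacTiter-Glo). Cells grown to mid-log in raffinose, induced in galactose at OD600=0.02, exposed to compound 24 hr at 30 deg C.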
Mito fusion yeast: inhibitors of mitochondrial division or activators of mitochondrial fusion | S. cerevisiae fusion-defective mutant growth rescue, CellTiterGlo 48 h | AID 485298 | Potency, µM (doses to about 46.1 µM), without a hit: top-dose growth rescue (activation), actives largely listed as activators | actives 0.23% (n = 320,000); further: % of control where 0% means no effect; nearly all actives have a fitted effect of over 45% in size
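Yeast fusion mutant, YPEG (non-fermentable carbon), compound, 48 h at 37C non-permissive; CellTiterGlo added, 10 min RT, luminescence read. Rescued growth = division inhibition.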
Abeta rescue: compounds reversing amyloid beta toxicity in yeast; yeast expressing A-beta42, growth rescue, OD600, 48 h; response scale: 0% DMSO, 100% iron-clioquinol control; Potency, µM (doses to about 46.1 µM), hits mostly activators; actives 0.063% (n = 410,000); further: nearly all actives have a fitted effect of over 55% in size
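Yeast A-beta toxicity model in growth medium with pinned compounds, 48 h at 30 C; growth read as absorbance at 600 nm. Normalized to FeCl3/clioquinol equimolar mix (positive) and DMSO (negative).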
* marks the source's active call; other numbers are inactive results; i = inactive; ? = inconclusive; / = not tested or not shown; ! = a repeat was not active. Only some compounds are listed: those with a hit (about 2.1% of all), similar ones and a draw of the others. The call rests on the fitted dose curve; in most records, active means well fitted curve in the direction sought with a large enough effect; inconclusive means small, poorly fitted or top-dose-only effect, or another doubt; inactive means no such curve, though single readings can be large; an effect the other way counts as inactive or inconclusive. Potency means the concentration at half of the fitted maximal effect.

SMILES	aSyn yeast inh	A-T KAP1 phos	Glioma ERSR ind	TDP43 rescue	Mito fusion yeast	Abeta rescue
O=[N+]([O-])C1C(c2ccccc2)=NOC1c1ccccc1O (stereo unspecified)	2%	1%	6%	18µM*	-12%	i
CC(=O)N1CCN(C(=O)c2ccc3oc(CCCc4ccccc4)nc3c2)CC1	2%	11%	-1%	3%	-22%	i
COc1ccc(CNC(=O)C[C@H]2C[C@H](C(=O)N3CCCCC3)[C@@]3(C)c4[nH]c5cc(CCC(=O)N(C)C)ccc5c4CCN3C2=O)cc1OC	-4%	14%	-3%	1%	/	i
COC(=O)c1ccc2c(C)c(C3(O)CCCCC3)[nH]c2c1	0%	-7%	5%	20µM*	/	i
Cc1cccc(-c2nc(CCNC(=O)c3ccc(Br)o3)cs2)c1	/	/	-4%	16µM*	/	i
COCC(=O)n1nc(NCc2ccc(OC)cc2)nc1NCc1ccc(OC)cc1	8%	-10%	-7%	18µM*	-33%	i
Cc1ccc(C2=NC3(CCCC3)N=C2SCC(=O)Nc2ccc3c(c2)OCCO3)cc1	2%	2%	-5%	2%	?	i
O=C1CC(c2ccc(F)cc2)c2cc3c(cc2N1)CCC3 (stereo unspecified)	?	-14%	-6%	-7%	11µM*	i
O=C(CCl)N1N=C(c2cccs2)CC1c1ccco1 (stereo unspecified)	9%	4%	-14%	22µM*	-14%	i
Cc1cc(C)c(NC(=O)COC(=O)C2CCC2)c(Cl)c1	-6%	3%	-2%	17%	-1%	i
FC(F)(F)c1cccc(N2CCN(c3nc4ccccc4n4cnnc34)CC2)c1	/	/	2%	22µM*	/	i
Clc1ccc(-c2csc3ncnc(Cl)c23)cc1	-7%	-5%	-6%	0%	-29%	i
O=C(Cc1ccc(Cl)cc1)N1CCN(c2ccccc2)CC1	3%	22µM*	5%	?	?	i
CCOC(=O)c1ccc(NC(=S)N(CCN(C)C)C(C)c2ccncc2)cc1 (stereo unspecified)	28µM*	4%	-2%	23%	4%	i
Cc1cc(C)c(C(=O)NC2CC(C)(C)Cc3c2cnn3-c2ccccc2)o1 (stereo unspecified)	-9%	-3%	-6%	16µM*	-1%	i
Cc1ccc(C)c(S(=O)(=O)NCc2nc(N3CCCC3)c3cc(Cl)ccc3n2)c1	/	/	-4%	/	/	/
CCOc1ccccc1C(=O)Nc1cccc2ccc(C)nc12	/	/	/	20µM*	/	i
COc1ccc(Cl)cc1Cn1c(C)c(C(=O)NCc2cccc([N+](=O)[O-])c2)sc1=O	?	/	1%	6%	/	i
Cc1ccccc1NC(=O)c1c(-c2ccccc2)noc1C	-6%	1%	1%	23%	2%	i
CCCCN(C)CCCNC(=O)c1cc(=O)[nH]c2ccc(S(=O)(=O)N3CCCCC3C)cc12 (stereo unspecified)	-4%	-1%	0%	-3%	35µM*	i
Cc1ccc(C(=O)COC(=O)c2ccco2)cc1C	4%	1%	2%	-4%	2%	i
O=C(O)c1ccc2c(c1Nc1ccccc1)C(=O)c1ccccc1C2=O	13µM*	-2%	-5%	-35%	25%	i
COc1ccc(CN2CCC3(CC2)c2ccccc2[C@@H](NC(=O)c2ccccc2OC)[C@@H]3O)cc1O	/	/	2%	/	/	/
